Sampled rows, rich in hits. Any-hit rate of the full collection: about 21%.
IL-1B inflam inh: inhibitors of inflammasome signaling (IL-1 beta secretion) | THP-1 LPS/ATP IL-1B secretion, AlphaLISA, 16 h; active compounds read low | activity change, % at 57.5 µM | 360,000 tested, 4.7% active; in the data active means activity change below about -50%; inconclusive means mostly about -30% to -49%; further: on the % scale 0 is the no-effect control and ±100 the full control effect
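Secreted IL-1B measured by AlphaLISA bead assay after 16 h compound exposure of THP-1 cells; compounds (final up to 57.5 uM) added 1 h before LPS (250 ng/mL) and ATP (1.25 mM) stimulation; lower signal means less secretion.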
D3 ag: agonists of human D3 dopamine receptor | D3R DiscoveRx beta-arrestin cells, luminescence, 90 min | max activation, % | 410,000 tested, 0.58% active; in the data active means max activation above about 30%; further: 0% is about no effect
Target sequence (P35462 whole entry, looked up): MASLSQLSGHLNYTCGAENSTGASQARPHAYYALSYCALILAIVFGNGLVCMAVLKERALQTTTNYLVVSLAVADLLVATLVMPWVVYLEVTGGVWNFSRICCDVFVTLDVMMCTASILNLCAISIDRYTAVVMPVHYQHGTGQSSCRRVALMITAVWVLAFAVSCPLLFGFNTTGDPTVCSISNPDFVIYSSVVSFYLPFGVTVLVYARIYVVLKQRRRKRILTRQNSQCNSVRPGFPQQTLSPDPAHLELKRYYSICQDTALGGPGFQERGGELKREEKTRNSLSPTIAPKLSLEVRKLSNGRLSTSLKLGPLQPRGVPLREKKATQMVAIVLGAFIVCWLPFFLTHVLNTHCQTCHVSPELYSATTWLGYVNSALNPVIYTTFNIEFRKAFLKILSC
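Cells at 1500/well, incubated overnight, then treated with pinned compounds (dopamine as control) for 90 min at 37 degrees C. DiscoveRx reagent added for 30 - 60 minutes at room temperature; luminescence read.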
ClpP mod: qHTS Assay for Activators of ClpP; ATP-dependent Clp protease proteolytic subunit (Bacillus subtilis (strain 168)), P80244; purified B. subtilis ClpP, FRET peptide cleavage, 20 min; Potency, µM (series often up to 57.5 µM), without a hit: at the highest dose activity change, negative = active; 340,000 tested, 1.9% active; AID 651965, 2013; active means well fitted falling curve with a large enough effect; inconclusive means small, poorly fitted or top-dose-only effect; inactive means no such curve, though single readings can be large or run the other way; further: potency means the concentration at half of the fitted maximal effect; the source files actives as falling curves though it sought activators and does not explain the sign; nearly all actives have a fitted effect of over 65% in size
Target sequence (P80244 whole entry, looked up): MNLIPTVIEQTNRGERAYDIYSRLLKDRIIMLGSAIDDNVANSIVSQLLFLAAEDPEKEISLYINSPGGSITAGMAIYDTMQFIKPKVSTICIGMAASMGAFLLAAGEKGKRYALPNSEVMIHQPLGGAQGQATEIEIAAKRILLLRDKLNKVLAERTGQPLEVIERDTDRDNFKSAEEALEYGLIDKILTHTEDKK
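Buffer: 100 mM Tris/HCl pH8, 100 mM KCl, 0.05% low protease BSA, 2.5% glycerol, 0.01% Tween-20. ClpP 10 microg/mL final; 20 min RT; delta FRET normalized to ADEP and DMSO controls.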
DRD3 antagonist: antagonists of human D3 dopamine receptor | D3R cells, DiscoveRx beta-arrestin luminescence, antagonist mode; active compounds read low | P35462 | 360,000 tested, 2.5% active | max response, negative = inhibition, %; in the data active means max response below about -50%; inconclusive means no clear call, values can overlap the other calls; further: on the % scale 0 is the no-effect control and ±100 the full control effect
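Cells plated overnight at 1500 cells/well, then exposed to library compounds with dopamine controls for 90 minutes at 37 degrees C. DiscoveRx reagent added for 30–60 minutes at room temperature; luminescence read, quantitative HTS format.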
DT40 TDP1 CPT: DT40-hTDP1 cell growth loss with CPT | Potency, µM (series often up to 46.2 µM), inactives show at the top dose activity change, negative = growth inhibition, hits mostly inhibitors | AID 686979 | chicken DT40 Tdp1-/-;hTDP1 cells + 20 nM CPT, ATP luminescence, 48 h | 420,000 tested, 12% active; further: potency means the concentration at half of the fitted maximal effect; on the % scale 0 is the no-effect control and ±100 the full control effect; nearly all actives have a fitted effect of over 55% in size
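Chicken DT40 Tdp1-/- cells complemented with human TDP1, 400 cells/well, exposed to compounds plus 20 nM camptothecin for at least 48 h at 37 C; viability read as ATP content by CellTiter-Glo luminescence.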
DT40 TDP1 no CPT: qHTS for Inhibitors of human tyrosyl-DNA phosphodiesterase 1 (TDP1): qHTS in cells in absence of CPT; 420,000 tested, 15% active; Potency, µM (top dose mostly 46.2 µM), inactives show top-dose activity change, negative = growth inhibition, actives largely listed as inhibitors; AID 686978, 2013; DT40 Tdp1-/- hTDP1 cells, no CPT, ATP luminescence, 48 h; further: potency means the concentration at half of the fitted maximal effect; on the % scale 0 is the no-effect control and ±100 the full control effect; nearly all actives have a fitted effect of over 55% in size
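Stably hTDP1-transfected Tdp1-null chicken DT40 cells were treated with library compounds minus camptothecin and grown for at least 48 hr at 37 °C, after which cellular ATP was quantified by luminescence.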
An asterisk follows results filed as active; u = inconclusive; x = no result given. Unless noted, the call rests on the fitted dose curve; in most records, active means well fitted inhibition curve with a large enough effect; inconclusive means small, poorly fitted or top-dose-only effect; inactive means flat fitted curve, though single readings scatter.

SMILES	IL-1B inflam inh	D3 ag	ClpP mod	DRD3 antagonist	DT40 TDP1 CPT	DT40 TDP1 no CPT
CCOC(=O)c1oc2cc(O)c(CC)cc2c(=O)c1-c1cscn1	33	5	x	1	-6%	-16%
COc1cccc(/C=C/c2nc(C#N)c(N3CCC(C(N)=O)CC3)o2)c1	x	0	3%	x	-25%	-30%
Cc1ccc(Nc2nc(-c3sc(N)nc3C)cs2)cc1	-20	-12	-6%	-1	-76%	u
Cn1ccnc1Sc1cc(NCCCO)c([N+](=O)[O-])c2nonc12	-101*	-20	-6%	-112*	3.3µM*	5.2µM*
COc1ccc(NC(=O)Nc2cccc3c2O[C@H](CN(C)C(=O)Nc2c(C)noc2C)[C@@H](C)CN([C@H](C)CO)C3=O)cc1	20	-3	0%	40	7%	-2%
N#C/C(=C\c1ccc(OCc2ccccc2)cc1)C(N)=O	-14	-13	x	-26	u	23µM*
Cc1ccc(/C=N/Nc2cn[nH]c(=O)n2)o1	9	6	x	0	0%	-4%
Nc1c2c(nc3ccc(Br)cc13)N(Cc1ccccc1)CC2	u	-3	-11%	-59*	u	21µM*
CCc1ccc(Cc2cnc(NC(=O)c3ccc4c(c3)CC(c3ccccc3)OC4=O)s2)cc1 (centres undefined)	x	3	-3%	x	u	18µM*
CCOC(=O)c1cn2nc(Oc3cccc(C(F)(F)F)c3)ccc2n1	x	-8	x	-8	0%	u
Cc1ccccc1NC(=O)N1CCc2cc(S(=O)(=O)N3CCC(C)CC3)ccc21	x	5	-2%	x	-19%	-21%
CC(=O)Nc1cccc(OCCCNC(=O)c2cccc3ccccc23)c1	32	-8	x	-3	-12%	u
Nc1c(N(CCCO)C(=O)CCCN2C(=O)c3cccc4cccc(c34)C2=O)c(=O)[nH]c(=O)n1Cc1ccccc1	0	-13	u	-9	10µM*	u
COC(=O)c1coc(-c2ccc(OC)cc2)c1C(=O)OC	15	2	32µM*	21	1%	-18%
CCCCc1c(-c2ccc(OC)cc2)ncn1CCc1ccccc1OC	-114*	14	0%	30	21µM*	23µM*
CC(C)N=c1c([N+](=O)[O-])nn(C)n1O	10	4	-3%	-1	-4%	2%
COc1cc2[nH]c(=O)n(CCCCCC(=O)N3CCN(c4ccccc4)CC3)c(=O)c2cc1OC	-14	4	-24%	26	21µM*	16µM*
CCOc1ccc(NC(=O)CN2C(=O)C3(SCC(=O)N3c3ccc(F)cc3)c3ccccc32)cc1 (centres undefined)	x	1	0%	x	23µM*	u
O=C(CCl)Nc1ccc2c(c1)OCO2	-97*	2	x	17	13µM*	u
O=C(c1ccc(CS(=O)c2ccccc2Cl)o1)N1CCN(c2ccccc2)CC1 (centres undefined)	142	-10	-1%	-21	0.82µM*	0.52µM*
Cc1cccn2c(=S)[nH]nc12	10	1	-10%	-23	4%	-3%
COc1ccc(C(=O)Nc2nc3n(n2)C(c2ccc(F)cc2)C=C(c2ccc(Cl)cc2)N3)cc1 (centres undefined)	x	-8	u	x	15µM*	7.3µM*
CCc1ccc(NC(=S)/N=C(\N)Nc2nc(C)c3cc(CC)ccc3n2)cc1	-64*	-8	x	u	u	u
CNC(=S)N/N=C/c1cc(C)n(-c2ccc(Cl)c(Cl)c2)c1C	-8	-5	-3%	u	23µM*	u
CCCc1c(-c2cccc(Cl)c2)ncn1Cc1ccccc1OC	u	6	-1%	24	5.8µM*	9.2µM*
SMILES	IL-1B inflam inh	D3 ag	ClpP mod	DRD3 antagonist	DT40 TDP1 CPT	DT40 TDP1 no CPT
CCOc1ccc2nnnn2n1	15	0	-2%	13	0%	6%
CCC(CC)C(=O)Nc1cccc(C(=O)Nc2ccc3c(c2)OCO3)c1	-17	-5	0%	-20	26µM*	u
Cc1cccc(CNC(=O)CS(=O)(=O)c2cccc3nsnc23)c1	x	6	-2%	x	7%	9%
O=C(N/N=C/c1cc([N+](=O)[O-])ccc1O)c1cccc2cc[nH]c12	232	4	2%	-6	6.5µM*	4.1µM*
Cc1ccc(Cl)cc1NCc1nnc2n1CCCCC2	x	-3	0%	x	-1%	4%
CCc1ccccc1NC(=O)CN(C)C(=O)COC(=O)c1ccco1	0	2	0%	9	-6%	25%
N#CC1(C#N)COC23CCCCC2C1(C#N)C(=N)O3 (centres undefined)	-53*	3	u	15	5.8µM*	5.8µM*
N#C/C(=C\c1c(Cl)cccc1Cl)c1nc2ccccc2o1	u	-19	4µM*	u	-18%	0%
N#Cc1cccc(NC(=O)N2CC[C@@]3(CCCNC3)C2)c1	x	x	x	x	-90%	-14%
Cc1nn(C)c(C)c1/C=N/NC(=O)CCn1nc(C)c([N+](=O)[O-])c1C	0	-3	-1%	2	-8%	u
COc1ccc(CCNC(=O)Cc2c(C)c3cc4c(C(C)(C)C)coc4c(C)c3oc2=O)cc1OC	x	11	0%	x	6.5µM*	8.2µM*
COc1ccc(C(C)(O)c2nc(-c3ccc(N(C)C)cc3)cs2)cc1 (centres undefined)	-10	4	-4%	-19	18µM*	16µM*
Cc1ccc(-c2cn3nc(N4CCCC(C(=O)NCc5ccc(F)cc5)C4)sc3n2)cc1 (centres undefined)	x	-10	-2%	x	u	u
Cc1cc(C(=O)Nc2ccccc2)c(C)o1	3	3	0%	21	-23%	u

Source: PubChem (National Center for Advancing Translational Sciences (NCATS))
